# Source: PubChem BioAssay AID652017 (The Scripps Research Institute Molecular Screening Center, 2013)
# Screen size: about 370,000 compounds; about 3,800 (1%) were called active. What follows is part of a selection rich in actives, with near analogues and random picks from the rest. A number with no mark means an inactive call. Cut-off read from the data, not from the text of the source: active = activation above about 7.8%; inactive = the rest.
# Experiment: SMARCA2 (BRM) function activators, primary screen, cell-based, luminescence, high throughput (AID 652017);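 note: 0% = vehicle wells and 100% = reference activator wells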
# Settings: MG213 cells, MMTV-luciferase reporter, dexamethasone, overnight; at 9.1 µM; hits give high values
row,SMILES,activation
1,O=C(NCCCN1CCCCCC1)c1ccc(N2CCCC2=O)cc1,1.14%
2,C=CCN1C(=O)[C@H](CC(=O)N2CCN(C(=O)OCC)CC2)[C@@]2(C(=O)OCC)CCCC=C12,-0.21%
3,Cc1sc2ncnc(N3CCC(C(=O)Nc4nc5ccc(Cl)cc5s4)CC3)c2c1C,4.88%
4,Cc1nc2ccc(NC(=O)N3CCC(c4ccccc4)C3)cc2nc1C (centres undefined),-3.22%
5,Cc1cccc(C(=O)Nc2ccc(C(=O)/C=C/c3cccs3)cc2)c1,7.01%
6,COCCOC1CCN(C(=O)c2ccc(OC)c(OC3CCN(C(C)C)CC3)c2)CC1,-1.95%
7,O=C(Nc1cccc2c1CCCC2)c1ccc(F)cc1,-0.7%
8,c1csc(-c2nnc(SCc3nc4ccccc4[nH]3)o2)c1,-0.75%
9,O=C(Cc1ccc(Br)cc1)NCCN1CCOCC1,5.26%
10,COC(=O)c1cc(S(=O)(=O)N2CCN(c3ccccc3C)CC2)cn1C,-6.95%
11,CCCNC(=O)Nc1ccc2c(c1)C(=O)N(C)[C@H]1CC[C@H](CC(=O)NCC3CCCCC3)O[C@@H]1CO2,-2.38%
12,Cc1ccc(/C=N/NC(=O)C(NC(=O)c2ccccc2)c2n[nH]c(=O)c3ccccc23)cc1 (centres undefined),-1.07%
13,O=C(Nc1nc2ccc(Cl)cc2s1)c1cc(-c2ccc(Cl)cc2)nc2ccccc12,-3.62%
14,C=C(C)C#CC(Cc1ccccc1)NCC1CC1 (centres undefined),-5.21%
15,Brc1ccc2nc(-c3ccccc3)c(Cc3ccccc3)n2c1,3.02%
16,CC(C)c1ccc(NC(=S)NC2CC3C=CC2C3)cc1 (centres undefined),8.66% (active)
17,CC1=NNC(=O)C1CC(=O)N/N=C/c1ccncc1 (centres undefined),-3.81%
18,CCC(=O)Nc1ccc2nn(-c3ccc(F)cc3)nc2c1,9.02% (active)
19,Cc1cc(-c2nc(C)c(-c3nnc(SCC(=O)Nc4ccccc4)n3C)s2)no1,-1.01%
20,C=C(C)C1CC23C(=O)C4(C(=O)c5ccccc5)C[C@@]5(C)CCC(CC2C1(C)C)(C4=O)C35OC (some centres undefined),-5.25%

row,SMILES,activation
1,O=C(C=CC(=O)Nc1ccc(F)cc1F)Nc1ccc(F)cc1F,0.37%
2,COc1ncnc2c1ncn2CCCNCCN1CCOCC1,-1.94%
3,CC(C)CSc1nnc(-c2cccnc2)n1Cc1ccccc1,-4.95%
4,Cc1cccc(OC(C)C(=O)N2CCc3ccccc3C2)c1 (centres undefined),-2.36%
5,CSc1ccc(C#N)cc1NC(=O)c1ccc(Cl)cc1,-0.91%
6,CCOC(=O)c1cccc(NC(=O)CN(C)S(=O)(=O)c2ccc(-c3cocn3)s2)c1,-7.26%
7,Cc1cc(C)n2nc(CNS(=O)(=O)c3c(F)c(F)c(F)c(F)c3F)nc2n1,9.77% (active)
8,CC1CCC(NS(=O)(=O)c2ccc3c(c2)CC(=O)N3)CC1 (centres undefined),-2.52%
9,CN1CCN(CCCNC(=O)c2ccc(/C=C3\Oc4ccccc4N(Cc4ccc(Cl)cc4)C3=O)cc2)CC1,10.6% (active)
10,CCCSC(=S)NC1CCS(=O)(=O)C1 (centres undefined),8.13% (active)
11,CCc1c(C)nc2c(-c3ccccc3)c(C)nn2c1Nc1ccc(NC(C)=O)cc1,-0.14%
12,CCOC(=O)c1c(NC(=S)SC)sc(C(=O)N2CCc3ccccc3C2)c1C,-2.6%
13,CCOC(=O)C(C)n1cnc2c(nnn2-c2ccc(F)cc2)c1=O (centres undefined),0.38%
14,C=CCn1c(SCC(N)=O)nnc1-c1ccccc1OC,-5.95%
15,CN(C)CCNC(=O)c1ccc(Cl)c2cc3ccccc3nc12,56.5% (active)
16,CCc1nc2c(OCCOc3ccccc3)cccn2c1N(C)C(=O)c1ccc(OC)cc1,-6.52%
17,O=C(c1cccc(C(F)(F)F)c1)N1CC[C@H]2[C@H](CCCN2Cc2cc(F)cc(F)c2)C1,-1.61%
18,O=C(c1cccs1)C1C(c2ccc(Br)cc2)NC(=S)NC1(O)C(F)(F)F (centres undefined),9.18% (active)
19,O=C(NCc1ccccc1)c1onc(CSc2nc3ccccc3[nH]2)c1C(=O)NCc1ccccc1,-0.17%
20,O=C(O)CSCc1ccc(C(=O)O)o1,0.73%

row,SMILES,activation
1,C=CCC(NCCCO)c1cccc(OC)c1OC (centres undefined),2.11%
2,O=C(C1CCCO1)N(Cc1ccccc1)c1ccccc1 (centres undefined),-1.33%
3,O=C(CSc1nnc(-c2ccccn2)n1-c1ccc(Cl)cc1)Nc1ccccc1-c1ccccc1,-4.51%
4,CCCn1nc(C(=O)Nc2ccc3nc(C)sc3c2)c2ccccc2c1=O,11.4% (active)
5,C[C@H](NC(=O)c1ccccc1Cl)C(=O)OCCOc1cccc(Cl)c1,-0.67%
6,CCOC(=O)[C@]12CCCCC/C=C\1N(Cc1ccc(OC)cc1)C(=O)[C@H]2CC(=O)NCCCN1CCCC1=O,-2.38%
7,COc1ccc(-n2c(COc3ccccc3)nnc2SCC(=O)Nc2ccc3c(c2)OCO3)cc1,-4.96%
8,Cc1ccc(-c2nc3ccc(Br)cn3c2Cc2ccccc2C(F)(F)F)cc1,8.44% (active)
9,COc1ccc(C(=O)Nc2sc(C)c(C)c2CN2CCOCC2)cc1,8.14% (active)
10,Cc1nnc(NC(=O)CSc2nccn2-c2cccc(C)c2C)s1,-0.75%
11,CC(C)COc1ccc(C(=O)NNC(=O)CCC(=O)c2cccs2)cc1,0.68%
12,O=C(CSc1nc2ccccc2c(=O)n1-c1ccccc1F)N1CCOCC1,-2.52%
13,Cc1cc(O)c(NC(=O)c2ccc(C)c([N+](=O)[O-])c2)cc1C,9.28% (active)
14,CCN(CC)C(=O)CSc1nnc(-c2cccc(OC)c2)o1,8.29% (active)
15,Cn1c(=O)n(C)c2cc(S(=O)(=O)Nc3ccc(F)cc3)ccc21,-2.88%
16,O=C(CSc1nnc(COc2ccccc2)n1-c1ccc(Cl)cc1)Nc1ccc2c(c1)OCO2,-6.63%
17,COc1ccc(NC(=O)C(C)SCc2ccccc2)cc1 (centres undefined),-0.97%
18,COC(=O)C1CN(CCc2ccccc2)CCS(=O)(=O)N1Cc1ccc(F)cc1 (centres undefined),0.54%
19,Cc1c(C(=O)Nc2cccc(-c3nnc4n3CCCCC4)c2)oc2ccccc12,-1.34%
